Screening results as filed in PubChem.
HCV inhibitor: blocks hepatitis C virus. Potency, µM (doses to about 41.8 µM), most hits filed as inhibitors. AID 651820. 3.4% of 340,000 active. Huh7.5.1 HCVcc-Cre infection, luciferase reporter, 44 h
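Antiviral activity was scored by luciferase reporter output from cells infected with HCVcc-Cre (~0.5 moi) in presence of compound, 44 h infection period, cells seeded 1,000/well 4 h prior.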
HCMV antiviral: human cytomegalovirus inhibition; HFF cells, HCMV-luciferase reporter, 72 h; active compounds read low; AID 1259415; 4.5% of 410,000 active; activity change, negative = inhibition, % at 57.5 µM; in the data active = activity change below about -60%; inconclusive = no clear call, values can overlap the other calls; inactive = above about -39%
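Cell-based, HFFs, 1000 cells/well, 16 h 37C; cpds in DMSO + HCMV-luc, MOI 1 PFU/cell; 72 h 37C; OneGlo luminescence after 5 min RT; norm. to buffer vs Salinomycin 10uM.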
FMDV antiviral: antivirals against foot and mouth disease virus | FMDV antiviral cell-based qHTS | Potency, µM (top dose mostly 57.9 µM), most hits filed as inhibitors | 1.2% of 410,000 active; calls by dose curve; tested in HEK293T cells; note: read-out not given here; nearly all actives have a fitted effect of over 45% in size
Lassa entry inh: inhibitors of Lassa virus binding or cell entry | Potency, µM (top dose mostly 37.9 µM), hits mostly inhibitors | AID 540256 | Lassa virus pseudotype entry inhibition, cell reporter | 1.2% of 300,000 active; calls by dose curve; tested in HEK293 cells; note: nearly all actives have a fitted effect of over 50% in size
MARV entry inh: inhibitors of Marburg virus binding or cell entry; Marburg virus pseudotyped entry inhibition, cell reporter; Potency, µM (series often up to 37.8 µM), actives largely listed as inhibitors; 1.8% of 300,000 active; calls by dose curve; tested in HEK293 cells
FBPA Giardia inh: Giardia lamblia aldolase inhibition; AID 2451; A8B2U2; 0.71% of 290,000 active; Potency, µM (titrated, usually from 59.6 µM), usual class: inhibitors; purified Giardia FBPA; note: nearly all actives have a fitted effect of over 55% in size
Target sequence (A8B2U2 whole entry, looked up): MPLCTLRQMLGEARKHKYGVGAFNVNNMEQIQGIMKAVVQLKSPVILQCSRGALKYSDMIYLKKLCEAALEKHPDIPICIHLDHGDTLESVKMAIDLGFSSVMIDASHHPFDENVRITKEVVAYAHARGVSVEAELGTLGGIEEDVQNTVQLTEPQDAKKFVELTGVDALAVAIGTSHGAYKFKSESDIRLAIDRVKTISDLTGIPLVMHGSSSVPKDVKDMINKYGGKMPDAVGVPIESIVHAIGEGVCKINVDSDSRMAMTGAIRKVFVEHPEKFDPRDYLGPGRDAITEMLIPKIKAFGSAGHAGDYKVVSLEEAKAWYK
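40 nM FBPA preincubated 10 min at RT with compound (up to 57.5 uM final), then substrate plus GAPDH/TPI/NAD/arsenate coupling and diaphorase/resazurin added. Fluorescence read after 20 min at RT, 525/598 nm.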
Each line names hits and unclear results; the compound was inactive in the other large screens. Only some compounds are listed: those with a hit (about 8.3% of all), similar ones and a draw of the others. Unless noted, calls come from the whole dose curve; as a rule, active = well fitted curve in the direction sought with a large enough effect; inconclusive = small, poorly fitted or top-dose-only effect, or another doubt; inactive = no such curve, though single readings can be large; an effect the other way counts as inactive or inconclusive.

Cc1c(NC(C)c2ccccc2O)c(=O)n(-c2ccccc2)n1C (stereo unspecified)	none
COc1cccc(-c2sc3ccc(OC)cc3c2C#CC(C)(C)O)c1	HCV inhibitor 7.1µM (no result: Lassa entry inh, MARV entry inh, FBPA Giardia inh)
CCOC(=O)c1ccc(Nc2ncnc3ccc(C)cc23)cc1	MARV entry inh inconclusive
CCOC(=O)c1c(C)cc(O)c(C=O)c1O	none (no result: HCV inhibitor, HCMV antiviral, Lassa entry inh, MARV entry inh)
CCc1nn(CC(=O)NC2CC2)c(=O)c2cc3c(OC)cccc3n12	none (no result: HCV inhibitor, Lassa entry inh, FBPA Giardia inh)
CNC(=S)N(C)/N=C1/C(=O)N(Cc2c(Cl)cccc2Cl)c2ccccc21	HCV inhibitor 13µM, Lassa entry inh inconclusive, MARV entry inh inconclusive (no result: FBPA Giardia inh)
O=C(Nc1nc(-c2ccc(S(=O)(=O)N3CCCC3)cc2)cs1)c1cccs1	HCV inhibitor inconclusive, HCMV antiviral -87, FMDV antiviral inconclusive, Lassa entry inh inconclusive, MARV entry inh inconclusive
Cc1ccc2c(c1)S/C(=C/c1ccc[n+](CCO)c1)N2C	HCV inhibitor 1.58µM, HCMV antiviral -95.1, FMDV antiviral inconclusive, MARV entry inh inconclusive (no result: Lassa entry inh)
CCCCn1c(CN(C)Cc2ccccc2)nc2c1c(=O)n(C)c(=O)n2C	HCV inhibitor 11.2µM, HCMV antiviral inconclusive, FMDV antiviral inconclusive, MARV entry inh inconclusive
COc1ccc2sc(-c3ccc(SC)cc3)c(C#CC(C)(C)O)c2c1	HCV inhibitor 2.8µM (no result: Lassa entry inh, MARV entry inh, FBPA Giardia inh)
NC(N)=NCCC[C@H](NC(=O)[C@H](Cc1ccccc1)NC(=O)[C@@H]1CCCN1C(=O)[C@H](CO)NC(=O)[C@H](Cc1ccccc1)NC(=O)CNC(=O)[C@@H]1CCCN1C(=O)[C@@H]1CCCN1C(=O)[C@@H](N)CCCN=C(N)N)C(=O)O	none (no result: HCV inhibitor, HCMV antiviral, FMDV antiviral, Lassa entry inh, MARV entry inh)
O=C(NCc1ccc(Cl)cc1)c1cc2c(s1)-c1ccccc1SC2	MARV entry inh inconclusive (no result: HCV inhibitor, FBPA Giardia inh)
CCOCCn1c(CN(C)Cc2ccccc2)nc2c1c(=O)n(C)c(=O)n2C	none (no result: Lassa entry inh, MARV entry inh)
CCOc1cc(/C=C\[N+](=O)[O-])ccc1OCC(=O)Nc1ccccc1C	HCV inhibitor 11µM, FMDV antiviral 25µM (no result: HCMV antiviral, Lassa entry inh)
COC(=O)c1ccc(C(=O)OC)c(NC(=O)CN2CCN(c3ccccc3)CC2)c1	Lassa entry inh inconclusive, MARV entry inh 9.2µM
CCOc1cc(N2CCOCC2)c(OCC)cc1NC(C)C(=O)N1CCN(CC)CC1 (stereo unspecified)	FBPA Giardia inh 5µM
COc1ccccc1C1CN(Cc2cccc3nccnc23)Cc2ccccc2O1 (stereo unspecified)	none (no result: HCV inhibitor, HCMV antiviral, Lassa entry inh, MARV entry inh, FBPA Giardia inh)
COc1ccccc1NC(=O)c1sc2ncn(Cc3cccc(C)c3)c(=O)c2c1C	HCMV antiviral -102, MARV entry inh inconclusive (no result: FMDV antiviral)
CCOCCc1nn2c(=O)cc(COC(=O)c3cccc(C)c3)nc2s1	none (no result: HCV inhibitor, MARV entry inh, FBPA Giardia inh)
CCc1cccc2c1NC(=O)C21N2CCCC2C(C(=O)c2ccc3ccccc3c2)C12C(=O)Nc1ccccc12 (stereo unspecified)	HCV inhibitor inconclusive, HCMV antiviral -93, Lassa entry inh inconclusive, MARV entry inh 10µM
CC(=O)NCCNC(=O)c1nnc2n1CCN(C(=O)C1CCCCC1)C2	none (no result: HCV inhibitor, FMDV antiviral, Lassa entry inh, MARV entry inh, FBPA Giardia inh)
CCOc1cc(N2CCOCC2)c(OCC)cc1NC(=O)c1cc(C)cc(C)c1	HCV inhibitor 3.5µM, FMDV antiviral inconclusive, Lassa entry inh inconclusive
CCOc1ccc(NC(=O)CSc2oc(-c3ccc(F)cc3)nc2S(=O)(=O)c2ccc(C)cc2)cc1	none (no result: HCV inhibitor, FBPA Giardia inh)
Cc1cccc(NC(=S)NC(C)(C)CC(C)(C)C)c1	HCMV antiviral -65, MARV entry inh inconclusive
COc1ccc(C2CC(=O)c3cnc(Nc4cc(C)cc(C)c4)nc3C2)cc1 (stereo unspecified)	Lassa entry inh 0.46µM (no result: FBPA Giardia inh)
COc1cc(C2NC(=O)NC(C)=C2C(=O)OC2CCCCC2)cc(Br)c1O (stereo unspecified)	Lassa entry inh inconclusive
CCOc1cc(/C=C/c2cccc[n+]2C)ccc1OCC(=O)Nc1ccc(C)cc1	HCMV antiviral -95 (no result: FBPA Giardia inh)
